Screening data (PubChem BioAssay)
Pf growth 96h: P. falciparum growth inhibition at 96 hour, primary screen for plastid delayed-death inhibitors. P. falciparum luciferase reporter growth, 96 h. Potency, µM (highest dose often 28.7 µM), without a hit: at the highest dose activity change, negative = inhibition, hits mostly inhibitors. 6.9% of 320,000 active; active means well fitted inhibition curve with a large enough effect; inconclusive means small, poorly fitted or top-dose-only effect, or another doubt; inactive means no such curve, though single readings can be large or run the other way; further: potency means the concentration at half of the fitted maximal effect; on the % scale 0 is the no-effect control and ±100 the full control effect
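Erythrocytes infected with luciferase-expressing P. falciparum were dispensed at 2% hematocrit and 0.05% parasitemia (final), then incubated with compounds 96 hours at 37 C in 5% CO2. Luminescence after detection reagent addition reported growth.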
Shiga inhibitor: blocks Shiga toxin action in Vero cells | 9.2% of 290,000 active | inhibition, % at 38.7 µM | Vero cells, Shiga toxin protein synthesis inhibition reporter; in the data active means inhibition mostly above about 28%, no sharp cut-off; inactive means mostly below about 43%; further: 0% is about no effect
CHX counter: affects cycloheximide protein synthesis inhibition readout, counter-screen; cell reporter, cycloheximide protein synthesis inhibition counterscreen; max response, %; 12% of 300,000 active; in the data active means max response mostly above about 13%, no sharp cut-off; inactive means mostly below about 14%; further: read at 38.3 µM for the half of the compounds with a filed dose; 0% is about no effect
Pf growth 48h: P. falciparum growth inhibition at 48 hours (one generation). P. falciparum luciferase growth in erythrocytes, 48 h. Potency, µM (top dose mostly 28.7 µM), inactives show top-dose activity change, negative = inhibition, usual class: inhibitors. 5.9% of 310,000 active. AID 504832; active means well fitted inhibition curve with a large enough effect; inconclusive means small, poorly fitted or top-dose-only effect, or another doubt; inactive means no such curve, though single readings can be large or run the other way; further: potency means the concentration at half of the fitted maximal effect; on the % scale 0 is the no-effect control and ±100 the full control effect
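In quantitative HTS format, infected erythrocytes bearing luciferase-reporter parasites were treated for a single generation at 37 C. Luminescence after adding detection reagent served as the growth measure.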
NS1 inh: blocks influenza NS1 protein function. 0.4% of 270,000 active. Potency, µM (top dose mostly 46.1 µM), for the others: at the top dose activity, positive = more growth; further: potency means the concentration at half of the fitted maximal effect; actives are rising curves; nearly all actives have a fitted effect of over 50% in size
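Recovery from NS1-induced slow growth read by OD600 in budding yeast switched to galactose assay medium (pH 6.0, -URA) at 1:100 dilution. Compound 23 nl per well; the matching strain lacking NS1 serves as control.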
NS1 inh valid: influenza NS1 function inhibition validation; shares compounds with NS1 inh; influenza NS1 function cell assay, 15-point titration; activity change, negative = inhibition, % at 32.9 µM; 1,400 tested, under 10 active; AID 492980; further: 0% is about no effect
* hit, by the source's call; ? = inconclusive; / = not tested or not shown. Sampled rows, rich in hits. Any-hit rate of the full collection: about 21%. Unless noted, the call rests on the fitted dose curve.

SMILES | Pf growth 96h | Shiga inhibitor | CHX counter | Pf growth 48h | NS1 inh | NS1 inh valid
C=C1N(c2cccc(Cl)c2)C(=O)OC1(C)C | ? | 2 | 1 | 11% | 3% | /
O=C(CSc1nc2ccccc2c(=O)n1-c1ccc(F)cc1F)Nc1ccc2c(c1)CCC2 | ? | 80* | 59* | 9.3µM* | 13µM* | 2
CCC(C)(C)NC(=O)CN(Cc1ccc(F)cc1)C(=O)CCC(=O)Nc1ccccn1 | 4% | -1 | 4 | 15% | -15% | /
COc1ccc(C2(CNC(=O)CCC(=O)O)CCCC2)cc1 | / | -11 | 0 | 1% | 13µM* | 9
COc1ccc(C[C@@H](NS(=O)(=O)c2ccc(C(=O)O)cc2)C(=O)O)cc1 | -5% | -10 | 10 | -27% | / | /
Cc1ccc(C(=O)N/N=C\c2ccc(Br)o2)o1 | -15% | 30 | 16 | ? | -45% | /
Cc1nn(C)c(C)c1NC(=O)c1ccccc1NC(=O)Nc1ccccc1 | 21% | 5 | -4 | -3% | -2% | /
CN(CC(=O)Nc1sccc1C#N)C1CCCCC1 | 2% | -2 | -2 | -3% | 7.9µM* | -14
COc1ccc(C)cc1S(=O)(=O)N1CCC2(CC1)OCCN2S(=O)(=O)c1ccccc1 | 8% | / | / | -10% | / | /
Cn1c(=O)c2c(n(Cc3ccccc3)c1=O)NC(=O)C2CC(=O)NCc1cccc(Cl)c1 (configuration not stated) | ? | -11 | -3 | ? | 14µM* | 3
Cc1ccc([N+](=O)[O-])cc1N(CC(=O)Nc1ccc(S(=O)(=O)Nc2cccc(C(F)(F)F)c2)cc1)S(C)(=O)=O | -14% | 10 | -1 | 3% | 16µM* | 10
Cc1ccc(S(=O)(=O)N2CCOCC2)cc1NC(=O)COC(=O)CCOc1ccc(C(C)(C)C)cc1 | 3% | / | / | 1% | / | /
CCN(CC)C(=O)CSC1=Nc2ccccc2C2=NC(c3ccccc3)C(=O)N12 (configuration not stated) | / | -10 | 5 | / | 2.8µM* | -1
Cc1nn(-c2cc(N3CCOCC3)ccc2N)c(=O)c2ccccc12 | -5% | 4 | -2 | -12% | 14µM* | 13
CCN(CC)c1ccc(NC(=O)CSc2nnc3nc(C)cc(C)n23)cc1 | ? | 44 | 4 | ? | ? | -22
COc1ccc(N=C2SC(CC(=O)Nc3ccccc3OC)C(=O)N2Cc2ccco2)cc1 (configuration not stated) | ? | 40* | 24* | -78% | 10µM* | -14
O=c1c2c3nc4ccccc4nc3n(Cc3ccccc3)c2ncn1Cc1ccco1 | / | 5 | 7 | 10µM* | 16µM* | -14
Cc1[nH][nH]c(=O)c1/C=N/N1CCOCC1 | ? | -16 | -2 | ? | / | /
Cc1nc(Nc2nc(CSc3nc4ccccc4[nH]3)cc(=O)[nH]2)nc2ccccc12 | 9.3µM* | -16 | -5 | ? | 14µM* | 13
C(=N\n1cnnc1SCc1ccccc1)/c1ccco1 | ? | -48 | -3 | 33% | 1.1µM* | -16
O=C(CSc1nnc(CNC(=O)c2cccc(C(F)(F)F)c2)o1)NC1CCCC1 | 16% | -9 | -2 | 8% | 8% | /
Cn1c(=O)cc(OCCCC(=O)NCCCN2CCN(Cc3ccccc3)CC2)c2ccccc21 | 126% | 13 | 2 | ? | 3.5µM* | -16
CC(C)C(C(=O)N1CCN(C(=O)OC(C)(C)C)CC1)n1cc(-c2cn([C@@H](C)C(=O)N3CCN(C(=O)OC(C)(C)C)CC3)nn2)nn1 (some centres not stated) | -11% | -1 | -4 | -8% | ? | /
CC1(C)CC(=O)c2c(n(-c3cccc4ccccc34)ccc2=O)C1 | ? | 2 | -2 | / | -2% | /
CCCc1nc2ccccc2c(=O)n1-c1c(C)n(C)n(-c2ccccc2)c1=O | / | 10 | 1 | 40% | 4.5µM* | -2
O=C(/C=C/c1cccc([N+](=O)[O-])c1)N1CCOCC1 | -19% | 4 | -1 | 25% | 9% | /
COCCOc1ccc(C(F)(F)F)cc1NC(=O)c1ccccc1 | 0% | -9 | -5 | 1% | -7% | /
CCn1c(SCC(=O)N2CCC(C)CC2)nc2c(c1=O)SCC2 | -4% | 64 | 5 | ? | 2µM* | -12
Cn1c(=O)n(C)c2cc(NS(=O)(=O)c3ccccc3[N+](=O)[O-])ccc21 | 107% | -6 | -2 | -6% | -2% | /
